# Measurements from PubChem BioAssay (EPA / NIEHS).
# Inconclusive results are not listed. Active and inactive are the calls of the source. How the source made its calls, unless noted: active means hit-call score of the fitted dose curve at least 0.9, where 1 is the maximum; inactive means score below 0.9.
# Experiments:
# [1] = target: Ratio of Nucleoli Translocation and Cytoplasm, AR (gene 367) (UniProt P10275); assay: UPITT_HCI_U2OS_AR_TIF2_Nucleoli_Cytoplasm_Ratio_Agonist: University of Pittsburgh U2OS Androgen Receptor-Transcriptional Intermediary Factor 2 (AR-TIF2) Agonism High Content Imaging Assay for Ratio of Nucleoli Translocation and Cytoplasm (AID 2284000; active means hit-call score of the fitted dose curve at least 0.9, where 1 is the maximum;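 further: hits raise the red nucleolar to cytoplasm ratio above vehicle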)
# Outline: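 Primary screen at 20 uM final (0.2% DMSO), then triplicate confirmation and dose-response from 0.195 to 50 uM final (0.5% DMSO). Cells: U2OS with AR-RFP and TIF2-GFP. Endpoint is the nucleoli/cytoplasm red-fluorescence ratio, gain-of-signal vs DMSO.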
# [2] = CCTE_Shafer_MEA_acute_spike_number: CCTE's Neural Acute Assay for Total Number of Spikes, Shafer Lab (AID 2284008)
# Outline: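 Primary rat cortical neurons on 16-electrode MEA wells; on DIV 13 or 15, 40-min baseline then 40-min recording with compound (0.03-40 uM) at 37 C. Spikes detected at 8x rms noise; percent change versus baseline, DMSO as negative control.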
# [3] = CCTE_Shafer_MEA_acute_firing_rate_mean: CCTE's Neural Acute Assay for Mean Firing Rate, Shafer Lab (AID 2284009);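 further: analyzed for loss of signal so actives lower firing rate relative to DMSO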
# Outline: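 Spontaneous spiking of primary rat cortical networks, DIV 13/15, 37 C. Compound 0.03-40 uM, n ≥3 wells; 40 min baseline vs 40 min treated. Endpoint fitted in loss-of-signal direction against DMSO.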
# [4] = CCTE_Harrill_HTTr_Viability_MCF7: CCTE's 6-hour Cell Viability Assessment for the High-Throughput Transcriptomics (HTTr) Platform, in MCF-7 cells cultured in DMEM + 10% fetal bovine serum, Harrill Lab (AID 2284010)
# Outline: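 Propidium iodide exclusion, imaged by high-content analysis, gauged viability after a six-hour exposure across eight concentrations. Cells were MCF-7 grown in DMEM with 10% fetal bovine serum; fits run in both directions against DMSO.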
# [5] = CCTE_Harrill_HTTr_Apoptosis_MCF7: CCTE's 6-hour Apoptosis Assessment for the High-Throughput Transcriptomics (HTTr) Platform, in MCF-7 cells cultured in DMEM + 10% fetal bovine serum, Harrill Lab (AID 2284011)
# Outline: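 MCF-7 cells in DMEM + 10% fetal bovine serum were exposed to chemicals for 6 hours over an eight-point dilution series. Caspase-3/7 activation was imaged by high content imaging with CellEvent Caspase 3/7 Green; bidirectional fitting used DMSO as baseline.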
# [6] = CCTE_Shafer_MEA_acute_burst_number: CCTE's Neural Acute Assay for Single-Electrode Bursts, Shafer Lab (AID 2284013)
# Outline: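 Burst totals were derived with adaptive spike detection (8x rms threshold) on filtered signals from rat cortical cultures; change relative to pre-treatment baseline after 40-min compound exposure (0.03-40 uM) was fitted in the negative direction against DMSO.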
# [7] = CCTE_Simmons_MITO_basal_resp_rate: CCTE's HepG2 Seahorse XF Respirometric Screening Assay at Basal Respiratory State, Simmons Lab (AID 2284001); conditions: actives raise or lower the signal
# Outline: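 Readout is oxygen consumption rate after test compound injection, measured by Seahorse XF in HepG2 cells. Seven concentrations from 125 nM up to 100 uM final are tested, and activity in either direction is fitted against DMSO.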
# [8] = CCTE_Simmons_MITO_max_resp_rate: CCTE's HepG2 Seahorse XF Respirometric Screening Assay at Maximal Respiratory State [uncoupled], Simmons Lab (AID 2284002); conditions: actives raise or lower the signal
# Outline: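 HepG2 oxygen consumption was read on a Seahorse XF96 after FCCP uncoupler injection, following test compound injection; 7 concentrations, 125 nM–100 uM final, three biological replicates. Bidirectional fitting against DMSO vehicle baseline.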
# [9] = CCTE_Simmons_MITO_inhib_resp_rate: CCTE's HepG2 Seahorse XF Respirometric Screening Assay at Inhibited Respiratory State [full ETC block], Simmons Lab (AID 2284006); conditions: actives raise or lower the signal
# Outline: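 This endpoint is the respiration rate remaining after rotenone/antimycin A block, in HepG2 cells on a Seahorse XF96. Chemicals spanned 125 nM–100 uM final, in three biological replicates. OCR was read every 6 minutes for 72 minutes and compared with DMSO vehicle.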
# [10] = CCTE_Simmons_MITO_viability: CellTiter-Glo Viability Assessment for CCTE's HepG2 Seahorse XF Respirometric Screening Assay [post-hoc], Simmons Lab (AID 2284007; active means hit-call score of the fitted dose curve at least 0.9, where 1 is the maximum;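 on AC50: cells exposed to chemical for 90 min before the ATP read; actives lower ATP signal relative to DMSO baseline meaning reduced viability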)
# Outline: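 Luciferase-coupled ATP read-out after the Seahorse run: HepG2 cells treated 90 minutes with test chemical, 7-point series of 125 nM–100 uM final, in triplicate biological runs. Vehicle DMSO; dichlone as positive control over 8 concentrations.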
# [11] = CCTE_Harrill_HTTr_CellCount_MCF7: CCTE's Cell Proliferation Assessment for the High-Throughput Transcriptomics (HTTr) Platform, Harrill Lab (AID 2284012; active means hit-call score of the fitted dose curve at least 0.9, where 1 is the maximum;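 further: cells exposed to compound for six hours; intended direction is loss of nuclei count meaning fewer cells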)
# Outline: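 Cell count from high-content imaging of Hoechst-labeled nuclei serves as viability/growth readout. Chemicals were applied to MCF-7 cells in eight concentrations for six hours, with fitting in both directions relative to DMSO.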
# [12] = target: Nucleoli Translocation, AR (gene 367) (UniProt P10275); assay: UPITT_HCI_U2OS_AR_TIF2_Nucleoli_Antagonist: University of Pittsburgh U2OS Androgen Receptor-Transcriptional Intermediary Factor 2 (AR-TIF2) Antagonism High Content Imaging Assay for Nucleoli Translocation (AID 2283997; active means hit-call score of the fitted dose curve at least 0.9, where 1 is the maximum)
# Outline: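 An antagonist-mode imaging screen: engineered U2OS (AR-RFP, TIF2-GFP) exposed to 20 uM compound, 0.2% DMSO. Activity reflects nucleolar red fluorescence change relative to DHT baseline.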
# [13] = target: Ratio of Nucleoli Translocation and Cytoplasm, AR (gene 367) (UniProt P10275); assay: UPITT_HCI_U2OS_AR_TIF2_Nucleoli_Cytoplasm_Ratio_Antagonist: University of Pittsburgh U2OS Androgen Receptor-Transcriptional Intermediary Factor 2 (AR-TIF2) Antagonism High Content Imaging Assay for Ratio of Nucleoli Translocation and Cytoplasm (AID 2283999; active means hit-call score of the fitted dose curve at least 0.9, where 1 is the maximum;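 further: antagonists lower the DHT-driven ratio of nucleolar to cytoplasmic red signal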)
# Outline: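 High-content imaging of red fluorescence ratio, nucleoli versus cytoplasm, in U2OS expressing AR-RFP and TIF2-GFP, fitted relative to DHT. Compounds tested once at 20 uM final, then 0.195 to 50 uM final in serial dilution.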
# [14] = target: Nucleoli Translocation, AR (gene 367) (UniProt P10275); assay: UPITT_HCI_U2OS_AR_TIF2_Nucleoli_Agonist: University of Pittsburgh U2OS Androgen Receptor-Transcriptional Intermediary Factor 2 (AR-TIF2) Agonism High Content Imaging Assay for Nucleoli Translocation (AID 2283998; active means hit-call score of the fitted dose curve at least 0.9, where 1 is the maximum)
# Outline: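 Cells express human AR fused to red fluorescent protein and TIF2 fused to GFP. Red fluorescence in the nucleolar region was quantified by high-content imaging and fitted as gain-of-signal against a DMSO baseline. Compounds were tested at 0.195 to 50 uM final (0.5% DMSO).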
# DIO1 (gene 1733) = assay: CCTE_GLTED_hDIO1: CCTE's human Deiodinase 1 (DIO1) Inhibition Assay, Great Lakes Toxicology and Ecology Division (GLTED) Lab (AID 2283987; active means hit-call score of the fitted dose curve at least 0.9, where 1 is the maximum;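 further: isolated human DIO1 enzyme in a cell-free setup rather than cells; enzyme activity read as free iodide liberated from substrate via Sandell-Kolthoff colorimetry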)
# Outline: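 Cell-free human DIO1 enzyme was incubated with test chemical for 3 h, and iodide released from substrate was measured by Sandell-Kolthoff absorbance. Loss of signal versus DMSO baseline indicated inhibition; plates were run in triplicate.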
# Nucleoli Translocation, AR (gene 367), sequence (P10275 whole entry, looked up, the tested form may be a part): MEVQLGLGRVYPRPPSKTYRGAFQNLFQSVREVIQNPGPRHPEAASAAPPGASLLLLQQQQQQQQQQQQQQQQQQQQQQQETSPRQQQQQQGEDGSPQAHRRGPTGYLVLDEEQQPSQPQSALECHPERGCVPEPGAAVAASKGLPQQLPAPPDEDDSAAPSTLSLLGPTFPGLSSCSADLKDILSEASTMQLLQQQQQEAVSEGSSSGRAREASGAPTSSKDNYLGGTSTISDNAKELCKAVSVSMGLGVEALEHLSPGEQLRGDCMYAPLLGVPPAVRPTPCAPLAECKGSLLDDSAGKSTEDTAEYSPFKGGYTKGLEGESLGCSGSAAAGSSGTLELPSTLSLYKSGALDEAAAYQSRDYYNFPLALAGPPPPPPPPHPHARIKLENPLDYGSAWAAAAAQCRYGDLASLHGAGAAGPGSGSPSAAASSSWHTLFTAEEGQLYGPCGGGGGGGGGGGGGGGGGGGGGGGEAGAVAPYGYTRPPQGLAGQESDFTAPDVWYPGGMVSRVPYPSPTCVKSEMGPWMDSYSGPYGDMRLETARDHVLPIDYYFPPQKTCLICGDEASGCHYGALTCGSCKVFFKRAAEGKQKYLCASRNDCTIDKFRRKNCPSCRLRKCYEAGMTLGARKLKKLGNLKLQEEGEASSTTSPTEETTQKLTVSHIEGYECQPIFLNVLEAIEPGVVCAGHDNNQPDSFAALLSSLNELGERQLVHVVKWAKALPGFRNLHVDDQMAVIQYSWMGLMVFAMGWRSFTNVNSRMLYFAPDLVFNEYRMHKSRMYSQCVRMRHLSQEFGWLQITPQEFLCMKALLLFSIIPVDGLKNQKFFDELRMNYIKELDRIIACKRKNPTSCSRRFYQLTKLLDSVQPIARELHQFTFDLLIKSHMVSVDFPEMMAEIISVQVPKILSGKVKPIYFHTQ
# Ratio of Nucleoli Translocation and Cytoplasm, AR (gene 367), sequence (P10275 whole entry, looked up): as the sequence (P10275 whole entry, looked up, the tested form may be a part) above
smiles,measurement,setting,value
COCc1nnc(-c2ccc[n+]([O-])c2)n1-c1c(Cl)c(Cl)cc2[nH]c(=O)c(=O)[nH]c12,outcome,[1],inactive
same,outcome,[2],inactive
same,outcome,[3],inactive
same,outcome,[4],inactive
same,outcome,[5],inactive
same,outcome,[6],inactive
O=C1CN(N=Cc2ccc([N+](=O)[O-])o2)C(=O)N1,outcome,[7],inactive
same,AC50,[8],12.7 µM (active)
same,AC50,[9],46.8 µM (active)
same,outcome,[10],inactive
same,outcome,[4],inactive
same,outcome,[5],inactive
same,outcome,[11],inactive
OCc1ccccc1,outcome,[12],inactive
same,outcome,[13],inactive
same,outcome,[2],inactive
same,outcome,[3],inactive
same,outcome,[4],inactive
same,outcome,[5],inactive
same,outcome,[11],inactive
same,outcome,[6],inactive
OCCOCCOCCO,outcome,[12],inactive
same,outcome,[14],inactive
same,outcome,[1],inactive
same,outcome,[4],inactive
same,outcome,[5],inactive
CC(C)c1nnc2ccc(-c3ocnc3-c3cc(F)ccc3F)cn12,AC50,[7],25.6 µM (active)
same,AC50,[8],76.2 µM (active)
same,outcome,[9],inactive
same,AC50,[10],50 µM (active)
same,outcome,[4],inactive
same,outcome,[5],inactive
CCc1cccc(CC)c1N,outcome,[12],inactive
same,outcome,[14],inactive
same,outcome,[13],inactive
same,outcome,[1],inactive
same,outcome,[4],inactive
same,outcome,[5],inactive
same,outcome,[11],inactive
FC(F)C(F)(F)COCC1CO1 (stereo not drawn),AC50,DIO1 (gene 1733),19.8 µM (active)
CCCCCCCCCCCCCCCCOS(=O)(=O)O,AC50,DIO1 (gene 1733),44.5 µM (active)
same,outcome,[12],inactive
same,outcome,[4],inactive
same,outcome,[5],inactive
O=C(NO)C1(NS(=O)(=O)c2ccc(Oc3ccc(F)cc3)cc2)CCOCC1,AC50,[7],39.2 µM (active)
same,AC50,[8],31.2 µM (active)
same,outcome,[9],inactive
same,outcome,[10],inactive
same,outcome,[4],inactive
same,outcome,[5],inactive
same,outcome,[11],inactive
CC[C@H](C)C(=O)O[C@H]1C[C@H](O)C=C2C=C[C@H](C)[C@H](CC[C@@H](O)C[C@@H](O)CC(=O)O)[C@H]21,outcome,[2],inactive
same,outcome,[3],inactive
same,outcome,[4],inactive
same,outcome,[5],inactive
same,outcome,[6],inactive
CCOc1ccc2[nH]cc(C(=O)NCc3ccccc3)c(=O)c2n1,outcome,[7],inactive
same,outcome,[8],inactive
same,outcome,[9],inactive
same,outcome,[10],inactive
same,outcome,[4],inactive
same,outcome,[5],inactive
same,outcome,[11],inactive
CCCCCCCC/C=C\CCCCCCCC(=O)OC[C@@H](O)[C@H]1OC[C@H](O)[C@H]1O,outcome,[2],inactive
same,outcome,[3],inactive
same,outcome,[4],inactive
same,outcome,[5],inactive
same,outcome,[11],inactive
same,outcome,[6],inactive
c1ccc2ncccc2c1,outcome,[4],inactive
same,outcome,[5],inactive
CC1(C)C(=O)N(Cl)C(=O)N1Cl,outcome,[4],inactive
same,outcome,[5],inactive
same,outcome,[11],inactive
C[C@]12C=CC(=O)C=C1CC[C@H]1[C@@H]3C[C@@H](O)[C@](O)(C(=O)CO)[C@@]3(C)C[C@H](O)[C@@]12F,outcome,[4],inactive
same,outcome,[5],inactive
same,outcome,[11],inactive
C[C@@H](Oc1ccc(CNC(=O)c2cccnc2Oc2ccc3c(c2)OCO3)c(F)c1)C(=O)O,outcome,[4],inactive
same,outcome,[5],inactive
same,outcome,[11],inactive
O=C(O)CO,outcome,[4],inactive
same,outcome,[5],inactive
O=C(N[C@H](CO)[C@H](O)c1ccc([N+](=O)[O-])cc1)C(Cl)Cl,outcome,[4],inactive
same,outcome,[5],inactive
same,outcome,[11],inactive
O=C(O)c1ccc2c(c1)nc(C(=O)NC1CCN(C3CC3)CC1)n2Cc1cc(-c2ccc(Cl)s2)on1,outcome,[4],inactive
same,outcome,[5],inactive
same,outcome,[11],inactive
CCCCCCCCN(C)C,outcome,[4],inactive
same,outcome,[5],inactive
same,outcome,[11],inactive
O=C(O)c1cccc(C(=O)O)c1,outcome,[4],inactive
same,outcome,[5],inactive
c1ccc2c(c1)-c1cccc3c1c-2cc1ccccc13,outcome,[4],inactive
same,outcome,[5],inactive
same,outcome,[11],inactive
O=c1[nH]cnc2c1ncn2[C@H]1CC[C@@H](CO)O1,outcome,[4],inactive
same,outcome,[5],inactive
CNC(C)=O,outcome,[4],inactive
same,outcome,[5],inactive
OC(Cn1cncn1)(Cn1cncn1)c1ccc(F)cc1F,outcome,[4],inactive
same,outcome,[5],inactive
NC(=O)N1c2ccccc2C=Cc2ccccc21,outcome,[4],inactive
same,outcome,[5],inactive
same,outcome,[11],inactive
CCCCCOC(C)=O,outcome,[4],inactive
same,outcome,[5],inactive
OCCNCCO,outcome,[4],inactive
same,outcome,[5],inactive
same,outcome,[11],inactive
NNC(=O)c1ccncc1,outcome,[4],inactive
same,outcome,[5],inactive
C=CN1CCCC1=O,outcome,[4],inactive
same,outcome,[5],inactive
same,outcome,[11],inactive
NC(=O)N(O)[C@@H]1COc2cc(OCc3ccccc3)ccc21,outcome,[4],inactive
same,outcome,[5],inactive
same,outcome,[11],inactive
NC(N)=O,outcome,[4],inactive
same,outcome,[5],inactive
same,outcome,[11],inactive
CCCOc1ccc(S(=O)(=O)N2CCN(CC)CC2)cc1-c1nc2c(CC)n(Cc3ccccn3)nc2c(=O)[nH]1,outcome,[4],inactive
same,outcome,[5],inactive
CCCCCCCCCCCCCCO,outcome,[4],inactive
same,outcome,[5],inactive
CCCCN1C(=O)[C@@H]([C@H](O)C2CCCCC2)NC(=O)C12CCN(Cc1ccc(Oc3ccc(C(=O)O)cc3)cc1)CC2,outcome,[4],inactive
same,outcome,[5],inactive
same,outcome,[11],inactive
OC[C@H]1O[C@@H]2O[C@H]3[C@H](O)[C@@H](O)[C@@H](O[C@H]4[C@H](O)[C@@H](O)[C@@H](O[C@H]5[C@H](O)[C@@H](O)[C@@H](O[C@H]6[C@H](O)[C@@H](O)[C@@H](O[C@H]7[C@H](O)[C@@H](O)[C@@H](O[C@H]1[C@H](O)[C@H]2O)O[C@@H]7CO)O[C@@H]6CO)O[C@@H]5CO)O[C@@H]4CO)O[C@@H]3CO,outcome,[4],inactive
same,outcome,[5],inactive
same,outcome,[11],inactive
CC(C)CCCCCCOC(=O)C1CCCCC1C(=O)OCCCCCCC(C)C (stereo not drawn),outcome,[4],inactive
same,outcome,[5],inactive
CCOC(N)=O,outcome,[4],inactive
same,outcome,[5],inactive
CCn1nc(C)c2c1C(=O)NCC(c1ccc(O)cc1)=N2,outcome,[4],inactive
same,outcome,[5],inactive
same,outcome,[11],inactive
CC(C)CC(C)O (stereo not drawn),outcome,[4],inactive
same,outcome,[5],inactive
S=P(N1CC1)(N1CC1)N1CC1,outcome,[4],inactive
same,outcome,[5],inactive
Nc1ccn([C@@H]2O[C@H](CO)[C@@H](O)[C@@H]2O)c(=O)n1,outcome,[4],inactive
same,outcome,[5],inactive
CCCC(CCC)C(=O)O,outcome,[4],inactive
same,outcome,[5],inactive
same,outcome,[11],inactive
Cn1cc[nH]c1=S,outcome,[4],inactive
same,outcome,[5],inactive
same,outcome,[11],inactive
COS(C)(=O)=O,outcome,[4],inactive
same,outcome,[5],inactive
same,outcome,[11],inactive
CC(=O)c1ccccc1,outcome,[4],inactive
same,outcome,[5],inactive
same,outcome,[11],inactive
Cc1ccc(S(=O)(=O)NC(=O)NN2CCCCCC2)cc1,outcome,[4],inactive
same,outcome,[5],inactive
